Measured values taken from PubChem BioAssay AID1159580 (chemical genetic matrix, 2015).
The whole screen tested about 5,500 compounds, of which about 2,000 (36%) were called active. Another 18% or so got no clear call; they are omitted. Cut-off read from the data, not from the text of the source: active = normalized growth mostly below about 0.91 (no sharp cut-off); inconclusive = no clear call, values can overlap the other calls; inactive = mostly above about 0.92. Some of the results follow.

Test: chemical genetic growth profiling, strain panel (AID 1159580);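 note: tested at 20 µM; growth read once vehicle control cultures reached saturation at 30 °C; 1 = growth at the plate median or of vehicle wells; lower values mean less growth of the strain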
Settings: growth OD

Measured: normalized growth

O=C1C[C@@H](c2ccc(O)cc2)Oc2cc(O)cc(O)c21
inactive: S. cerevisiae deletion strains, locus YJR075W, strain HOC1, active compounds read low 1.02 | S. cerevisiae deletion strains, locus YKL009W, strain mrt4, active compounds read low 1 | S. cerevisiae deletion strains, locus YKL068W, active compounds read low 0.998 | S. cerevisiae deletion strains, locus YKL085W, strain MDH1 (second series), active compounds read low 1 | S. cerevisiae deletion strains, locus YKL085W, strain MDH1, active compounds read low 1 | S. cerevisiae deletion strains, locus YKL160W, strain elf1, active compounds read low 0.985 | S. cerevisiae deletion strains, locus YKL190W, strain CNB1, active compounds read low 1.01 | S. cerevisiae deletion strains, locus YKR001C, strain vps1, active compounds read low 0.999 | S. cerevisiae deletion strains, locus YKR026C, strain gcn3, active compounds read low 0.962 | S. cerevisiae deletion strains, locus YKR091W, strain srl3, active compounds read low 0.973 | S. cerevisiae deletion strains, locus YLL001W, strain dnm1, active compounds read low 0.944 | S. cerevisiae deletion strains, locus YLL026W, active compounds read low 0.967 | S. cerevisiae deletion strains, locus YLL041C, strain sdh2, active compounds read low 0.977 | S. cerevisiae deletion strains, locus YLR027C, strain aat2, active compounds read low 0.982 | S. cerevisiae deletion strains, locus YLR039C, strain RIC1, active compounds read low 1 | S. cerevisiae deletion strains, locus YLR058C, strain SHM2, active compounds read low 1.01 | S. cerevisiae deletion strains, locus YLR102C, strain apc9, active compounds read low 1.02 | S. cerevisiae deletion strains, locus YLR113W, strain HOG1, active compounds read low 0.967 | S. cerevisiae deletion strains, locus YLR221C, strain rsa3, active compounds read low 0.975 | S. cerevisiae deletion strains, locus YLR258W, strain gsy2, active compounds read low 0.968 | S. cerevisiae deletion strains, locus YLR262C, strain YPT6 (second series), active compounds read low 0.962 | S. cerevisiae deletion strains, locus YLR262C, strain YPT6, active compounds read low 0.992 | S. cerevisiae deletion strains, locus YLR268W, strain sec22, active compounds read low 1.01 | S. cerevisiae deletion strains, locus YLR320W, strain mms22, active compounds read low 0.959 | S. cerevisiae deletion strains, locus YLR330W, strain CHS5, active compounds read low 1.02 | S. cerevisiae deletion strains, locus YLR342W, strain FKS1 (second series), active compounds read low 0.989 | S. cerevisiae deletion strains, locus YLR342W, strain FKS1, active compounds read low 0.963 | S. cerevisiae deletion strains, locus YLR357W, strain rsc2, active compounds read low 0.935 | S. cerevisiae deletion strains, locus YLR370C, strain arc18, active compounds read low 0.957 | S. cerevisiae deletion strains, locus YLR371W, strain rom2, active compounds read low 1.03 | S. cerevisiae deletion strains, locus YLR384C, strain iki3, active compounds read low 0.959 | S. cerevisiae deletion strains, locus YLR418C, strain cdc73, active compounds read low 1.03 | S. cerevisiae deletion strains, locus YML016C, strain PPZ1, active compounds read low 1.01 | S. cerevisiae deletion strains, locus YML032C, strain rad52, active compounds read low 1.01 | S. cerevisiae deletion strains, locus YML120C, strain ndi1, active compounds read low 0.957 | S. cerevisiae deletion strains, locus YML124C, strain tub3, active compounds read low 1.02 | S. cerevisiae deletion strains, locus YMR058W, strain fet3, active compounds read low 0.955 | S. cerevisiae deletion strains, locus YMR078C, strain ctf18, active compounds read low 1.02 | S. cerevisiae deletion strains, locus YMR125W, strain sto1, active compounds read low 0.938 | S. cerevisiae deletion strains, locus YMR129W, active compounds read low 0.966 | S. cerevisiae deletion strains, locus YMR205C, strain PFK2, active compounds read low 0.942 | S. cerevisiae deletion strains, locus YMR223W, strain ubp8, active compounds read low 1.01 | S. cerevisiae deletion strains, locus YMR231W, strain pep5, active compounds read low 0.976 | S. cerevisiae deletion strains, locus YMR263W, strain SAP30, active compounds read low 1.01 | S. cerevisiae deletion strains, locus YMR307W, strain GAS1, active compounds read low 0.994 | S. cerevisiae deletion strains, locus YNL067W, strain RPL9B, active compounds read low 1.01 | S. cerevisiae deletion strains, locus YNL071W, strain lat1, active compounds read low 0.967 | S. cerevisiae deletion strains, locus YNL128W, strain TEP1, active compounds read low 1.02 | S. cerevisiae deletion strains, locus YNL153C, strain GIM3, active compounds read low 1.01 | S. cerevisiae deletion strains, locus YNL183C, strain NPR1, active compounds read low 0.936 | S. cerevisiae deletion strains, locus YNL209W, strain ssb2, active compounds read low 0.966 | S. cerevisiae deletion strains, locus YNL233W, strain BNI4, active compounds read low 0.999 | S. cerevisiae deletion strains, locus YNL248C, strain rpa49, active compounds read low 0.969 | S. cerevisiae deletion strains, locus YNL250W, strain rad50, active compounds read low 1.01 | S. cerevisiae deletion strains, locus YNL271C, strain bni1, active compounds read low 1.01 | S. cerevisiae deletion strains, locus YNL298W, strain CLA4, active compounds read low 1.03 | S. cerevisiae deletion strains, locus YNL307C, strain MCK1, active compounds read low 1.01 | S. cerevisiae deletion strains, locus YNL322C, strain KRE1 (second series), active compounds read low 0.982 | S. cerevisiae deletion strains, locus YNL322C, strain KRE1, active compounds read low 1.01 | S. cerevisiae deletion strains, locus YNR049C, strain mso1, active compounds read low 0.959 | S. cerevisiae deletion strains, locus YNR052C, strain pop2, active compounds read low 1.01 | S. cerevisiae deletion strains, locus YOL006C, strain TOP1, active compounds read low 0.997 | S. cerevisiae deletion strains, locus YOL012C, strain htz1 0.851 | S. cerevisiae deletion strains, locus YOL147C, strain pex11, active compounds read low 1.02 | S. cerevisiae deletion strains, locus YOR001W, strain rrp6, active compounds read low 0.983 | S. cerevisiae deletion strains, locus YOR061W, strain CKA2, active compounds read low 1.02 | S. cerevisiae deletion strains, locus YOR069W, strain VPS5, active compounds read low 1.01 | S. cerevisiae deletion strains, locus YOR070C, strain gyp1, active compounds read low 0.964 | S. cerevisiae deletion strains, locus YOR080W, strain dia2, active compounds read low 0.976 | S. cerevisiae deletion strains, locus YOR083W, strain WHI5, active compounds read low 0.996 | S. cerevisiae deletion strains, locus YOR106W, strain vam3, active compounds read low 0.963 | S. cerevisiae deletion strains, locus YOR136W, strain idh2, active compounds read low 1.02 | S. cerevisiae deletion strains, locus YOR144C, strain elg1, active compounds read low 1.01 | S. cerevisiae deletion strains, locus YOR184W, strain ser1, active compounds read low 1 | S. cerevisiae deletion strains, locus YOR231W, strain MKK1, active compounds read low 0.95 | S. cerevisiae deletion strains, locus YOR265W, strain rbl2, active compounds read low 0.969 | S. cerevisiae deletion strains, locus YOR270C, strain vph1, active compounds read low 0.902 | S. cerevisiae deletion strains, locus YOR290C, strain snf2, active compounds read low 0.923 | S. cerevisiae deletion strains, locus YOR316C, strain cot1, active compounds read low 1.01 | S. cerevisiae deletion strains, locus YPL051W, strain arl3, active compounds read low 0.984 | S. cerevisiae deletion strains, locus YPL055C, strain LGE1, active compounds read low 1.02 | S. cerevisiae deletion strains, locus YPL078C, strain atp4, active compounds read low 0.971 | S. cerevisiae deletion strains, locus YPL106C, strain sse1, active compounds read low 0.957 | S. cerevisiae deletion strains, locus YPL240C, strain hsp82, active compounds read low 0.978 | S. cerevisiae deletion strains, locus YPL241C, strain CIN2, active compounds read low 1 | S. cerevisiae deletion strains, locus YPL256C, strain CLN2, active compounds read low 0.921 | S. cerevisiae deletion strains, locus YPR119W, strain clb2, active compounds read low 1.01 | S. cerevisiae deletion strains, locus YPR141C, strain kar3, active compounds read low 1.01 | S. cerevisiae deletion strains, locus YPR163C, strain tif3, active compounds read low 1 | S. cerevisiae deletion strains, locus YPR167C, strain met16, active compounds read low 1.01 | S. cerevisiae deletion strains, strain wtn01, active compounds read low 1.02 | S. cerevisiae strains, strain wild type, active compounds read low 1.01
